Measurements taken from PubChem BioAssay (EPA / NIEHS).
Calls of active or inactive are those of the source. The calls were made as follows: active = hit-call score of the fitted dose curve at least 0.9, where 1 is the maximum; inactive = score below 0.9.

Key:
[1] = CCTE_Deisenroth_DEVTOX-GLR_Endo_CellCount: Viability Assessment in CCTE's DevTox GLR-Endo Assay, Deisenroth Lab (AID 2284420)
In short: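 Viability in differentiating RUES2-GLR cultures is scored by fluorescent nuclear counts after 48 h and two 24-hourly chemical treatments, as percent change from the 0.2% DMSO control.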

[2] = system: SRY-box transcription factor 2 (SOX2) Protein Expression, Deisenroth Lab, SOX2 (gene 6657); experiment: CCTE_Deisenroth_DEVTOX-GLR_Pluri_SOX2: CCTE's DevTox GLR-Pluri Assay Evaluation of SRY-box transcription factor 2 (SOX2) Protein Expression, Deisenroth Lab (AID 2284428)
Protocol: CCTE_Deisenroth_DEVTOX-GLR_Pluri assay is a cell-based, multiplex-readout assay that uses RUES2-GLR, a human pluripotent cell line, with measurements taken at 48 hours after chemical dosing in a 384-well microplateCCTE_Deisenroth_DEVTOX-GLR_Pluri_SOX2 is 1 of 4 assay components calculated from the CCTE_Deisenroth_DEVTOX-GLR_Pluri assay and it measures an the percentage of cells in an pluripotent state. Using a type of inducible fluorescent protein reporter, gain-of-signal activity can be used to understand changes in gene expression with fluorescent microscopy. The percentage of SOX2+ cells are determined by calculating the number of SOX2+ cells divided by the cell count. To generalize the intended target to other relatable targets, this assay component is annotated to the transcription factor intended target family, where the subfamily is SRY-related HMG-box.Data from the assay component CCTE_Deisenroth_DEVTOX-GLR_Pluri_SOX2 was analyzed as 1 assay endpoint. The endpoint is the percent change in the SOX2+ cell population relative to the 0.2% DMSO control in the CCTE_Deisenroth_DEVTOX-GLR_Pluri assay. Furthermore, this assay endpoint can be referred to as a primary readout, because this assay has produced multiple assay endpoints where this one serves as a measure of […].
All assay protocols are aligned to the DevTox GLR-Endo assay workflow. […]

[3] = CCTE_Deisenroth_DEVTOX-GLR_Pluri_CellCount: Viability Assessment in CCTE's DevTox GLR-Pluri Assay Evaluation of Total Cell Counts, Deisenroth Lab (AID 2284430)
In short: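 RUES2-GLR human pluripotent cells, seeded 24 h, then differentiated 48 h with two chemical exposures 24 h apart; 10-point series 1 nM - 200 uM. Fixed, nuclear-stained, imaged (5 fields/well); nuclei count as % change vs 0.2% DMSO.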

Measured: outcome

CC1(C)[C@@H]2CC[C@@]1(C)C(=O)C2
inactive: all assays above
